Laboratory results as given in PubChem BioAssay AID1159580 (chemical genetic matrix, 2015).
Where “and” joins values, the source holds several entries; their conditions need not be identical. Identical values can stand only once. About 2,000 (36%) of roughly 5,500 compounds were called active. Not shown: some 18% with an inconclusive outcome. Cut-off read from the data, not from the text of the source: active = normalized growth mostly below about 0.91 (no sharp cut-off); inconclusive = no clear call, values can overlap the other calls; inactive = mostly above about 0.92. Some of the results follow.

Assay: chemical genetic growth profiling, strain panel (AID 1159580);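 note: tested at 20 µM; growth read once vehicle control cultures reached saturation at 30 °C; 1 = growth at the plate median or of vehicle wells; lower values mean less growth of the strain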
Conditions: S. cerevisiae deletion strains, growth OD
[1] = locus YHR030C, strain SLT2, active compounds read low
[2] = locus YHR079C, strain IRE1, active compounds read low
[3] = locus YJL095W, strain BCK1, active compounds read low
[4] = locus YJR066W, strain TOR1, active compounds read low
[5] = locus YLR113W, strain HOG1, active compounds read low
[6] = locus YNL183C, strain NPR1, active compounds read low
[7] = locus YOR231W, strain MKK1, active compounds read low
[8] = locus YPL256C, strain CLN2, active compounds read low

Measured: normalized growth

C=C(C)[C@@H]1CC[C@]2(C)CC[C@]3(C)[C@@H](CCC4[C@@]5(C)CC[C@H](O)C(C)(C)C5CC[C@]43C)C12 (some centres not stated)
inactive: [1] 1 | [2] 0.978 | [3] 0.993 | [4] 0.944 | [5] 0.992 | [6] 0.923 | [7] 0.99 | [8] 0.994

C=C(C)[C@@H]1CC[C@]2(CO)CC[C@]3(C)[C@H](CCC4[C@@]5(C)CC[C@H](O)C(C)(C)C5CC[C@]43C)C12 (some centres not stated)
inactive: locus YAL021C, strain ccr4, active compounds read low 1.02 | locus YAL026C, strain drs2, active compounds read low 1.01 | locus YAL030W, strain snc1, active compounds read low 1.01 | locus YBL061C, strain skt5, active compounds read low 1.02 | locus YBR009C, strain hhf1, active compounds read low 1.01 | locus YBR021W, strain FUR4, active compounds read low 0.984 | locus YBR023C, strain chs3, active compounds read low 1.01 | locus YBR171W, strain sec66, active compounds read low 1.02 | locus YBR229C, strain ROT2, active compounds read low 0.995 | locus YBR231C, strain swc5, active compounds read low 1.01 | locus YBR279W, strain paf1, active compounds read low 1.01 | locus YCL011C, strain gbp2, active compounds read low 1.01 | locus YCL016C, strain dcc1, active compounds read low 1.01 | locus YCL029C, strain bik1, active compounds read low 0.979 | locus YCL061C, strain MRC1, active compounds read low 1.01 | locus YCL069W, strain vba3, active compounds read low 1.01 | locus YCR088W, strain abp1, active compounds read low 1.01 | locus YDL005C, strain med2, active compounds read low 1 | locus YDL035C, strain GPR1, active compounds read low 1.02 | locus YDL040C, strain nat1, active compounds read low 1.01 | locus YDL074C, strain BRE1, active compounds read low 1.01 | locus YDL101C, strain DUN1, active compounds read low 0.991 | locus YDL185W, strain tfp1, active compounds read low 0.977 | locus YDL192W, strain arf1, active compounds read low 0.997 | locus YDR001C, strain nth1, active compounds read low 1 | locus YDR069C, strain doa4, active compounds read low 1 | locus YDR101C, strain arx1, active compounds read low 0.977 | locus YDR137W, strain rgp1, active compounds read low 1.01 | locus YDR159W, strain sac3, active compounds read low 1.01 | locus YDR162C, strain NBP2, active compounds read low 1.02 | locus YDR195W, strain ref2 0.972 | locus YDR297W, strain sur2, active compounds read low 1.01 | locus YDR318W, strain mcm21, active compounds read low 1.02 | locus YDR334W, strain swr1, active compounds read low 0.996 | locus YDR335W, strain msn5, active compounds read low 1 | locus YDR388W, active compounds read low 1.01 | locus YDR392W, strain spt3, active compounds read low 0.925 | locus YDR502C, strain sam2, active compounds read low 0.997 | locus YEL003W, strain gim4, active compounds read low 1 | locus YEL037C, strain rad23, active compounds read low 0.977 | locus YEL061C, strain CIN8 (second series), active compounds read low 1 | locus YEL061C, strain CIN8, active compounds read low 1.02 | locus YER015W, strain faa2, active compounds read low 0.996 | locus YER016W, strain bim1, active compounds read low 1.01 | locus YER110C, active compounds read low 0.99 | locus YER111C, strain swi4, active compounds read low 1.01 | locus YER155C, strain BEM2 (second series), active compounds read low 0.984 | locus YER155C, strain BEM2, active compounds read low 0.992 | locus YER167W, strain BCK2, active compounds read low 1 | locus YFR010W, strain ubp6, active compounds read low 0.999 | locus YGL078C, strain dbp3, active compounds read low 0.989 | locus YGL086W, strain mad1, active compounds read low 0.973 | locus YGL167C, strain pmr1, active compounds read low 1.01 | locus YGL173C, strain kem1, active compounds read low 1.01 | locus YGL227W, strain vid30, active compounds read low 1.02 | locus YGL240W, strain doc1, active compounds read low 1.01 | locus YGL248W, strain PDE1, active compounds read low 1 | locus YGL253W, strain hxk2, active compounds read low 1.04 | locus YGR135W, strain pre9, active compounds read low 1.01 | locus YGR252W, strain gcn5, active compounds read low 1.05 | locus YHR013C, strain ard1, active compounds read low 1.03 | locus YHR027C, strain rpn1, active compounds read low 1 | [1] 0.995 and 0.997 | locus YHR079C, strain IRE1 (second series), active compounds read low 0.992 | [2] 0.998 | locus YHR094C, strain hxt1, active compounds read low 1 | locus YHR129C, strain ARP1, active compounds read low 0.949 | locus YHR142W, strain chs7, active compounds read low 1.06 | locus YHR200W, strain rpn10, active compounds read low 0.998 | locus YIL066C, strain RNR3, active compounds read low 0.993 | locus YIL073C, strain SPO22, active compounds read low 1.01 | locus YIL125W, strain kgd1, active compounds read low 0.986 | locus YIR030C, strain dcg1, active compounds read low 0.989 | locus YJL092W, strain hpr5, active compounds read low 1.01 | locus YJL095W, strain BCK1 (second series), active compounds read low 1.01 | [3] 1.02 and 0.982 | locus YJL115W, strain asf1, active compounds read low 1.01 | locus YJL129C, strain trk1, active compounds read low 1.03 | locus YJL134W, strain LCB3, active compounds read low 0.992 | locus YJL154C, strain vps35, active compounds read low 0.998 | locus YJL164C, strain tpk1, active compounds read low 1.01 | locus YJL166W, strain qcr8, active compounds read low 1.01 | locus YJL168C, strain set2, active compounds read low 0.994 | locus YJL187C, strain SWE1 (second series), active compounds read low 0.996 | locus YJL187C, strain SWE1, active compounds read low 1.01 | locus YJR043C, strain POL32, active compounds read low 0.996 | [4] 0.932 | locus YJR075W, strain HOC1, active compounds read low 1.01 | locus YKL009W, strain mrt4, active compounds read low 0.963 | locus YKL160W, strain elf1, active compounds read low 1.03 | locus YKL190W, strain CNB1, active compounds read low 1.03 | locus YKR001C, strain vps1, active compounds read low 0.976 | locus YKR026C, strain gcn3, active compounds read low 1.01 | locus YKR091W, strain srl3, active compounds read low 1 | locus YLL001W, strain dnm1, active compounds read low 1.03 | locus YLL026W, active compounds read low 1 | locus YLL041C, strain sdh2, active compounds read low 1 | locus YLR027C, strain aat2, active compounds read low 1 | locus YLR039C, strain RIC1, active compounds read low 1.02 | locus YLR058C, strain SHM2, active compounds read low 1.01 | locus YLR102C, strain apc9, active compounds read low 0.991 | [5] 0.999 | locus YLR221C, strain rsa3, active compounds read low 1.03 | locus YLR258W, strain gsy2, active compounds read low 0.996 | locus YLR262C, strain YPT6 (second series), active compounds read low 1 | locus YLR262C, strain YPT6, active compounds read low 1.08 | locus YLR268W, strain sec22, active compounds read low 0.964 | locus YLR320W, strain mms22, active compounds read low 1.04 | locus YLR330W, strain CHS5, active compounds read low 1 | locus YLR342W, strain FKS1 (second series), active compounds read low 0.998 | locus YLR342W, strain FKS1, active compounds read low 0.986 | locus YLR357W, strain rsc2, active compounds read low 1.01 | locus YLR370C, strain arc18, active compounds read low 1.02 | locus YLR371W, strain rom2, active compounds read low 0.985 | locus YLR384C, strain iki3, active compounds read low 1.01 | locus YLR418C, strain cdc73, active compounds read low 1.01 | locus YML016C, strain PPZ1, active compounds read low 0.985 | locus YML032C, strain rad52, active compounds read low 1.02 | locus YML120C, strain ndi1, active compounds read low 1 | locus YML124C, strain tub3, active compounds read low 0.994 | locus YMR058W, strain fet3, active compounds read low 1.02 | locus YMR078C, strain ctf18, active compounds read low 0.973 | locus YMR125W, strain sto1, active compounds read low 1.01 | locus YMR129W, active compounds read low 1 | locus YMR205C, strain PFK2, active compounds read low 1.03 | locus YMR223W, strain ubp8, active compounds read low 1 | locus YMR231W, strain pep5, active compounds read low 1.01 | locus YMR307W, strain GAS1, active compounds read low 1.09 | locus YNL067W, strain RPL9B, active compounds read low 1 | locus YNL071W, strain lat1, active compounds read low 1.01 | [6] 0.939 | locus YNL209W, strain ssb2, active compounds read low 1.01 | locus YNL233W, strain BNI4, active compounds read low 0.999 | locus YNL248C, strain rpa49, active compounds read low 1 | locus YNL250W, strain rad50, active compounds read low 0.978 | locus YNL271C, strain bni1, active compounds read low 0.976 | locus YNL298W, strain CLA4, active compounds read low 1.01 | locus YNL307C, strain MCK1, active compounds read low 0.988 | locus YNL322C, strain KRE1 (second series), active compounds read low 1.01 | locus YNR049C, strain mso1, active compounds read low 1.01 | locus YNR052C, strain pop2, active compounds read low 0.998 | locus YOL012C, strain htz1 0.862 | locus YOL147C, strain pex11, active compounds read low 0.992 | locus YOR001W, strain rrp6, active compounds read low 0.98 | locus YOR061W, strain CKA2, active compounds read low 0.994 | locus YOR069W, strain VPS5, active compounds read low 0.99 | locus YOR070C, strain gyp1, active compounds read low 1.01 | locus YOR080W, strain dia2, active compounds read low 1.01 | locus YOR083W, strain WHI5, active compounds read low 1.03 | locus YOR106W, strain vam3, active compounds read low 1.02 | locus YOR136W, strain idh2, active compounds read low 0.979 | locus YOR144C, strain elg1, active compounds read low 0.997 | locus YOR184W, strain ser1, active compounds read low 0.98 | [7] 0.995 | locus YOR265W, strain rbl2, active compounds read low 1.02 | locus YOR270C, strain vph1, active compounds read low 1.04 | locus YOR290C, strain snf2, active compounds read low 1 | locus YOR316C, strain cot1, active compounds read low 0.999 | locus YPL051W, strain arl3, active compounds read low 1.02 | locus YPL078C, strain atp4, active compounds read low 1.01 | locus YPL106C, strain sse1, active compounds read low 1 | locus YPL240C, strain hsp82, active compounds read low 1 | [8] 0.972 | locus YPR119W, strain clb2, active compounds read low 0.993 | locus YPR141C, strain kar3, active compounds read low 0.984 | locus YPR163C, strain tif3, active compounds read low 1 | locus YPR167C, strain met16, active compounds read low 1.01 | strain wtn01, active compounds read low 0.946
active: locus YKL068W, active compounds read low 1.09 [resistant]
